# ABCB6 inh MLPCN: blocks the human ABCB6 transporter; Q9NP58; K562-ABCB6 porphyrin accumulation, flow cytometry, 1 h; stronger effect = lower value; fluorescence ratio to DMSO, % at 10 µM; 360,000 compounds, 0.19% hits; AID 602162;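 active means fluorescence ratio to DMSO below 75%, the collection mean minus 3 SD; inconclusive means too few cells collected in the well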;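 further: signal is porphyrin accumulated inside mitochondria; 100% equals median channel fluorescence of DMSO control wells; lower ratio means ABCB6 inhibition with less porphyrin fluorescence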
# Glyco luc inh: blocks N-linked glycosylation in D54 reporter cells. reporter increase, % at 12.5 µM. 360,000 compounds, 0.23% hits. D54 ERlucT glycosylation luciferase reporter, 24 h; percent of 100 nM tunicamycin response. AID 588692;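 active means mean luciferase reporter signal, scaled so untreated is 0 and the glycosylation-blocking control 100, at or above a set limit in every replicate; inconclusive means mean reaches the limit but not every replicate does; inactive means mean below the limit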;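 further: luciferase carries N-glycosylation sites so blocking glycosylation raises the light; 0% = median of neutral control wells and 100% = median of 100 nM tunicamycin wells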
# Vif imaging: HIV Vif inhibition; inhibition, % at 7.49 µM; 340,000 compounds, 0.35% hits; AID 602346; HEK293T cells, Vif self-association by quenched fluorescence, imaging, 24 h; in the data active means inhibition above about 50%, passing the limit was not always enough; inconclusive means no clear call, values can overlap the other calls; inactive means below about 31%
# Myeloid diff 2: compounds promoting myeloid differentiation; ER-HoxA9 myeloid progenitors, lysozyme-GFP differentiation, flow cytometry; AID 624256; 360,000 compounds, 1% hits; calls only at 10 µM;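 active means normalized GFP-positive differentiation at or above the plate's own cutoff, the solvent-only control mean plus 3 SD; inconclusive means no clear call, values can overlap the other calls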;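 further: cells exposed to compound for four days before flow analysis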
# RAD54 branch: inhibitors of human RAD54 branch migration; AID 602329; inhibition, % at 10.4 µM; Q92698; RAD54 Holliday junction branch migration, FAM/BHQ fluorescence; 360,000 compounds, 0.14% hits;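 active means mean normalized replicate activity at least 40 and at least half of replicates scoring 40 or more; inconclusive means only one of the two criteria met; inactive means mean below 40 and under half of replicates reaching 40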;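 further: 0% = median of neutral control wells and 100% = median of positive control wells; inhibitors cause a drop in the FAM fluorescence signal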
# Target sequence (Q92698 whole entry, looked up): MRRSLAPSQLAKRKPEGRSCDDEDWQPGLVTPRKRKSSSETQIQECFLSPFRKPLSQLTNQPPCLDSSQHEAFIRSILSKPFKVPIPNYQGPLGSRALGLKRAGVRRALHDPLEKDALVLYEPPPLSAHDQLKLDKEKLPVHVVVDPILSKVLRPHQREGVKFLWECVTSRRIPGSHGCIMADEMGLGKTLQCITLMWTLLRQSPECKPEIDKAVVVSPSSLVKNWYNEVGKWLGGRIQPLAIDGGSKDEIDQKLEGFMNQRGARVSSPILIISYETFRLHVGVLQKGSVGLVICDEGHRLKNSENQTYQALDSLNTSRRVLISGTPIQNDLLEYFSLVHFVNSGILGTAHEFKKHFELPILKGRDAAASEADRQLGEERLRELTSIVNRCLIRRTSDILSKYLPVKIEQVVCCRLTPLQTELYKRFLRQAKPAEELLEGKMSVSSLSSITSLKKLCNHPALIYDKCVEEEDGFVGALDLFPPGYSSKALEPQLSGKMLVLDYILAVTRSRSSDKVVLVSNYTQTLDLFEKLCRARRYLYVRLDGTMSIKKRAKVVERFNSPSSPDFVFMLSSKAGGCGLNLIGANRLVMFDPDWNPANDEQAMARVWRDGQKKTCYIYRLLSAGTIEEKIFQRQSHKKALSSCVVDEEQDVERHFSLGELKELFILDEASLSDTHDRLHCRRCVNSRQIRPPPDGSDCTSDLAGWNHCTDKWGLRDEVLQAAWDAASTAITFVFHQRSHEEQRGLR
# Active calls of the source: *; i = inactive; ? = inconclusive; . = not tested or not shown; + = active, no number. Only some compounds are listed: those with a hit (about 1.6% of all), similar ones and a draw of the others.
SMILES,ABCB6 inh MLPCN,Glyco luc inh,Vif imaging,Myeloid diff 2,RAD54 branch
COC(=O)[C@@H]1[C@@H](CO)[C@@H]2Cn3c(ccc(C4=CCCC4)c3=O)[C@H]1N2S(=O)(=O)c1cn(C)cn1,.,.,.,.,1.4
O=C(Cc1ccccc1)N1C[C@H]2[C@@H](c3ccccc31)[C@@H](CO)N2Cc1ccccc1,.,.,.,.,-4.8
O=C1NC(=O)C(=Cc2cc([N+](=O)[O-])ccc2N2CCCCC2)C(=O)N1,98.0,0.6,59.0*,i,5.4
COc1ccc(C#Cc2ccc([C@H]3[C@@H](CO)N4CCCCN(C(=O)Cc5ccncc5)C[C@@H]34)cc2)cc1,.,.,.,.,-19.7
COc1ccc(N2C(=O)/C(=C/c3ccc(N(C)C)o3)C(=O)NC2=S)cc1,106.0,-5.5,-0.6,i,-27.1
C#C[C@]1(O)[C@H](O)CC2C3CC[C@H]4C[C@@H](O)CC[C@]4(C)C3CC[C@@]21C (some centres undefined),98.0,-4.0,7.8,+,-2.4
CCN(CC)c1ccc(/C=C2\C(=O)NC(=S)N(C)C2=O)o1,122.0,-7.0,6.4,+,-32.2
CC=Cc1ccc2n(c1=O)C[C@@H]1[C@@H](CO)[C@H](C(=O)OC)[C@H]2N1CC1CCOCC1 (mixture of isomers),.,.,.,.,4.6
COc1cc(C(O)CNC(C)C)cc(F)c1OC (centres undefined),101.0,1.7,55.2*,i,-5.9
COc1cc(/C=C/[N+](=O)[O-])ccc1O,100.0,29.2*,8.8,+,-6.2
O=C(O)[C@@H]1[C@@H](CO)[C@@H]2Cn3c(ccc(-c4ccccc4)c3=O)[C@H]1N2CC1CCCCC1,.,.,.,.,-14.3
CC(Cc1ccc(O)cc1)NCC(O)c1cc(O)cc(O)c1 (centres undefined),98.0,1.4,89.7*,i,6.0
O=C1NC(=O)C(=Cc2ccc(N3CCN(C(=O)c4ccccc4)CC3)c([N+](=O)[O-])c2)C(=O)N1,103.0,2.1,8.0,i,.
O=C(Nc1cccc(Br)c1)c1c(O)c2c(n(Cc3ccccc3)c1=O)CCCC2,140.0,-2.1,6.2,+,5.3
COC(=O)[C@@H]1[C@@H](CO)[C@@H]2Cn3c(ccc(-c4ccccc4OC)c3=O)[C@H]1N2Cc1ccccc1,.,.,.,.,-14.3
C[C@@H]1CC[C@H]2[C@@H](C)C(=O)O[C@@H]3O[C@@]4(C)CC[C@@H]1[C@]32OO4,109.0,-0.9,11.6,+,0.4
CC(C)CC#Cc1ccc([C@H]2[C@H](CO)N3CCCCN(C(=O)Cc4ccccn4)C[C@@H]23)cc1,.,.,.,.,4.7
c1ccc2c(c1)-c1cccc3cccc-2c13,101.0,0.6,4.2,i,-2.7
C=CCn1c(O)c(C(CC)=NC(C)c2ccccc2)c(=O)[nH]c1=O (centres undefined),98.0,25.6*,15.8,i,-1.7
O=C(NCNC(=O)NC1C(=O)NC(=O)N1CO)NC1C(=O)NC(=O)N1CO (centres undefined),100.0,1.0,122.8*,i,-0.2
COc1ccc(OC)c(NC2=NCCS2)c1,101.0,0.5,-1.9,i,4.7
Cc1ccc2nsnc2c1-n1c(C)nc2ccccc2c1=O,104.0,0.2,-2.6,+,-1.5
CCCCn1c(O)c(C(CC)=NC(C)c2ccccc2)c(=O)[nH]c1=O (centres undefined),99.0,1.9,-15.4,i,3.9
COc1ccc(-c2ccc([C@@H]3[C@@H](CO)N4CCCCN(C(=O)Cc5ccccc5)C[C@H]34)cc2)cc1,.,.,.,.,4.7
CC(C)[C@H]1C(=O)N2CCC[C@H]2[C@]2(O)O[C@](NC(=O)[C@@H]3C=C4c5cccc6[nH]cc(c56)C[C@H]4N(C)C3)(C(C)C)C(=O)N12,122.0,4.0,13.8,+,-17.2
SMILES,ABCB6 inh MLPCN,Glyco luc inh,Vif imaging,Myeloid diff 2,RAD54 branch
CCCNC(=O)[C@H]1[C@H](CO)[C@H]2Cn3c(cccc3=O)[C@H]2N1C,.,.,.,.,2.5
CNC1CCc2cc(OC)c(OC)c(OC)c2-c2ccc(SC)c(=O)cc21 (centres undefined),100.0,3.2,102.9*,?,.
CCN(CC)c1ccc(/C=C/[N+](=O)[O-])cc1,120.0,7.5,2.7,i,-10.6
CNc1cc(N2CCNCC2)ccc1[N+](=O)[O-],102.0,-2.6,50.9*,i,.
CC(=O)OC[C@]12CCC(C)=C[C@H]1O[C@@H]1[C@H](O)[C@@H](OC(C)=O)[C@@]2(C)[C@]12CO2,101.0,-20.5,-35.1,+,-13.6
COc1ccc2c3c([nH]c2c1)C(C)=NCC3,154.0,-6.0,-3.6,+,14.3
c1ccc2c(c1)[IH]c1ccccc1-2,92.0,53.7*,-13.7,?,51.9*
COC(=O)[C@H]1[C@H](CO)[C@H]2Cn3c(ccc(-c4ccncc4)c3=O)[C@@H]1N2S(=O)(=O)c1ccccc1F,.,.,.,.,3.3
CCN(CC)c1ccc(/C=C2\C(=O)NC(=S)N(c3ccc(OC)cc3OC)C2=O)o1,114.0,3.6,9.7,+,-79.4
COc1ccc(OC)c(NC2=NCCCS2)c1,114.0,1.1,-16.1,+,.
N[C@@H](Cc1c[nH]c2ccccc12)c1nnc(SCc2ccc(Cl)cc2)o1,71.0*,0.7,-17.4,i,-1.3
Cc1cccc(S(=O)(=O)N2[C@@H]3c4ccc(-c5ccncc5)c(=O)n4C[C@H]2[C@H](CO)[C@H]3C(=O)O)c1,.,.,.,.,-4.2
CN1CC=C(c2c[nH]c3ccccc23)CC1,102.0,-1.2,6.4,+,5.8
N#C/C(=C\c1ccc(O)cc1)C(=O)O (tested in a mixture with another compound),108.0,2.4,-3.7,+,-3.7
CCNCC(O)c1cccc(O)c1 (centres undefined),94.0,0.1,1.5,i,7.0
C1=C(c2c[nH]c3ccccc23)CCN(Cc2ccccc2)C1,103.0,-3.9,-20.0,?,.
CC(C)C[C@H]1C(=O)N2CCCC2[C@]2(O)O[C@](NC(=O)[C@@H]3C=C4c5cccc6[nH]cc(c56)CC4N(C)C3)(C(C)C)C(=O)N12 (some centres undefined),123.0,0.1,30.3,i,-24.8
CC1=C[C@@H]2c3cccc4[nH]cc(c34)C[C@H]2N(C)C1,146.0,0.2,.,+,?
CCC(C)NC(=O)CCC(=O)OC1O[C@H]2OC3(C)CC[C@H]4[C@H](C)CCC(C1C)C24OO3 (some centres undefined),100.0,8.0,-7.7,?,-18.5
CC=Cc1ccc2n(c1=O)C[C@H]1[C@H](CO)[C@@H](C(=O)OC)[C@@H]2N1S(=O)(=O)c1ccccc1C (mixture of isomers),.,.,.,.,4.7
NC(N)=Nc1ccc2[nH]c3c(c2c1)C[C@@]1(O)[C@H]2Cc4ccc(O)c5c4[C@@]1(CCN2CC1CC1)[C@H]3O5,102.0,-4.8,3.3,i,53.7*
COC(=O)[C@H]1[C@H](CO)[C@H]2Cn3c(ccc(-c4ccccc4F)c3=O)[C@@H]1N2C(C)=O,.,.,.,.,3.9
COC(=O)C[C@H]1CC[C@H]2NC[C@H](O)COC[C@@H]2O1,.,.,.,.,-9.0

# High-throughput results (PubChem BioAssay)
